Twelve molecules from the supplement of paper PMC10811239 can be followed below.

Test [1] deals with LEGO organoid PTCC (PTEN-/-; TP53-/-; CDKN2A-/-; CDKN2B-/-). The experiment in a line: bioluminescence (viable cell) signal fold change after vs before treatment, normalised to DMSO (ratio); higher = more tumour cell growth / less inhibition. Particulars: 10 µM; treatment time 6 days. On the procedure: (§1)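 Luc2-labelled iPSC-derived glioblastoma-like organoids (LEGOs, genotypes PT = PTEN-/-;TP53-/-, PTCC = plus CDKN2A/B-/-, PTN = plus NF1-/-) were treated with 10 uM drug for 6 days (applied every other day) at 37 C. Bioluminescence imaging was done before treatment and 2 days after the last dose. BLI signals were normalised to the DMSO control on the same day and then to the pre-treatment signal (N=3).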

Test [2] deals with LEGO organoid PTN (PTEN-/-; TP53-/-; NF1-/-). Described as above. Particulars: 10 µM; treatment time 6 days. The procedure:
as §1

SMILES strings stand for the structures.

In the case of `O=c1[nH]cnc2c1ncn2[C@H]1CC[C@@H](CO)O1` [Didanosine], the bioluminescence came out at 4.18 in test [1] and 0.81 in test [2].

In the case of `CCN(CC)CC#CCOC(=O)C(O)(c1ccccc1)C1CCCCC1` (centres undefined) [Oxybutynin], the bioluminescence is 0.776 in test [1] and 1.53 in test [2].

`CCN(CC)CCNC(=O)c1cc(Cl)c(N)cc1OC` [5-Chloro-2-methoxyprocainamide]: the values for the bioluminescence in test [1] and in test [2] were 0.329 and 1.62, respectively.

For `O=C(NC1CCN(CCCCC2(C(=O)NCC(F)(F)F)c3ccccc3-c3ccccc32)CC1)c1ccccc1-c1ccc(C(F)(F)F)cc1` [Lomitapide], the bioluminescence in test [1] is 0.124; in test [2], 0.

`O=C1NC(=O)C(c2ccccc2)(c2ccccc2)N1` [Phenytoin]: the bioluminescence in test [1] turned out to be 0.982; in test [2], 1.39.

With `OC(Cn1cncn1)(Cn1cncn1)c1ccc(F)cc1F` [Fluconazole], the bioluminescence worked out at 0.967 in test [1] and 1.54 in test [2].

With `Cl.CN(C)CC\C=C1\c2ccccc2C=Cc2ccccc12` [Cyclobenzaprine hydrochloride], the bioluminescence in test [1] was determined as 1.61; in test [2], 3.73.

On to `CCCC(CCC)C(=O)[O-].[Na+]` [Valproic acid sodium salt], for which the values for the bioluminescence in test [1] and in test [2] were 1.23 and 2.43, respectively.

As for `CC1=C(CC(=O)O)c2cc(F)ccc2/C1=C\c1ccc(S(C)=O)cc1` (centres undefined) [Sulindac], the values for the bioluminescence in test [1] and in test [2] were 1.38 and 1.47, respectively.

Turning to `CCC1(c2ccccc2)C(=O)NCNC1=O` [Primidone], the figures for the bioluminescence in test [1] and in test [2] were 0.824 and 0.89, respectively.

As to `CN(C)CCc1c[nH]c2ccc(Cn3cncn3)cc12.O=C(O)c1ccccc1` [Rizatriptan benzoate], the bioluminescence amounted to 1.84 in test [1] and 0.666 in test [2].

Turning to `C=CC(=O)Nc1cc(Nc2nccc(-c3cn(C)c4ccccc34)n2)c(OC)cc1N(C)CCN(C)C` [Osimertinib], the bioluminescence in test [1] amounted to 0.0861; in test [2] it was 0.0227.
